Potency and activity change, negative = cytotoxicity data for 26 compounds are collected here from PubChem BioAssay (NCATS).

A short description of the assay: P-glycoprotein substrates identified in KB-8-5-11 adenocarcinoma cell line, qHTS therapeutic library screen (AID 1346987). Further: nearly all actives have a fitted effect of over 65% in size. On activity change, negative = cytotoxicity: series mostly up to about 44 µM. Summed up:
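Human cervical adenocarcinoma KB-8-5-11 cells, selected in colchicine to over-express P-gp and assayed without it, were exposed for 72 h to titrated compounds. An ATP-based luminescent viability signal gave AC50.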
In general terms: qHTS replaces the single test concentration by a dilution series.

Results filed as inconclusive are left out. Where a call stands in place of a potency, no number is given. Values without a mark were called inactive. Active and inactive are the calls of the source. The call rests on the fitted dose curve; in most records, active means well fitted inhibition curve with a large enough effect; inconclusive means small, poorly fitted or top-dose-only effect; inactive means flat fitted curve, though single readings scatter.
Potency means the concentration at half of the fitted maximal effect.

On to `C/C1=C\[C@H]2OC(=O)[C@@H](C)[C@@H]2CC/C(C(=O)O)=C/CC1`, for which the Potency result is “inactive”.
Still for that read-out and setting: for `CC1(C(=O)O)CCCC2(C)C3CCC4CC3(CCC12)CC4=O` (stereo unspecified) the value was “inactive”; for `CN1CCc2nc(C(=O)N[C@@H]3C[C@@H](C(=O)N(C)C)CC[C@@H]3NC(=O)C(=O)Nc3ccc(Cl)cn3)sc2C1`, “inactive”.
The same measure, in the same setting: for `O=C(Nc1ccccc1)N1CCN(Cc2ccc3ccccc3n2)CC1` the value was “inactive”.
In the case of `c1cc(OCCCN2CCCCC2)ccc1CN1CCCCC1`, the Potency entry was “inactive”.
For the compound `Cc1cc2c(c(=O)[nH]1)OC(C(O)CC(C)C)O2` (stereo unspecified), the Potency entry is “inactive”.
For `CC1(C)CCCC2(C)C1CC(=O)C13CC(CCC12)C(O)(CO)C3` (stereo unspecified), the Potency result was “inactive”.
Consider `CO[C@H]1C[C@@H]2CC[C@@H](C)[C@@](O)(O2)C(=O)C(=O)N2CCCC[C@H]2C(=O)O[C@H]([C@H](C)C[C@@H]2CC[C@@H](OP(C)(C)=O)[C@H](OC)C2)CC(=O)[C@H](C)/C=C(\C)[C@@H](O)[C@@H](OC)C(=O)[C@H](C)C[C@H](C)/C=C/C=C/C=C/1C`, for which the Potency result is “inactive”.
Consider `C=CC(=O)Nc1cccc(CN2C(=O)N(c3c(Cl)c(OC)cc(OC)c3Cl)Cc3cnc(NCCCCN(CC)CC)nc32)c1`, for which the Potency entry is “inactive”.
Still for that read-out and setting: for `CC(O)/C=C/C1(O)C2(C)COC1(C)CC(O)C2` (stereo unspecified) the value was “inactive”; for `CC1C(=O)CC2C3CCC(C(=O)O)C12CC3(C)CO` (stereo unspecified), “inactive”.
As to `O=C1N=C(N2CCOCC2)CN1c1ccc(Cl)cc1`, the Potency result was “inactive”.
In the case of `C=C1C(OC(C)=O)CCC2(C)CC3(OC)OC(=O)C(C)=C3CC12` (stereo unspecified), the Potency result was “inactive”.
For `O=C1NC(=O)C(c2cn3c4c(cccc24)CCC3)C1c1c[nH]c2ccccc12` (stereo unspecified), the Potency was 1.3 µM (active).
In the case of `COC1CC(O[C@H]2CC[C@@]3(C)C(CCC4C3[C@H](OC(C)=O)[C@@H](OC(=O)/C=C/c3ccccc3)[C@]3(C)C(C(C)=O)CC[C@]43O)C2)OC(C)C1OC1CC(OC)C(OC2CC(OC)C(OC3OC(C)C(OC4OC(CO)C(O)C(O)C4O)C(OC)C3O)C(C)O2)C(C)O1` (stereo partly specified), the activity change, negative = cytotoxicity was -0.0477% [at 9.29 µM].
With `COc1ccc([C@H]2CNC(=O)C2)cc1OC1CCCC1`, the Potency result was “inactive”.
Same read-out and setting: for `C#CCN(Cc1cc2c(=O)n(C)c(CN3CCN(C)CC3)nc2cc1Cl)c1ccc(C(=O)NCc2cccnc2)cc1` the value was 0.259 µM (active).
Same read-out and setting: for `CC(C)NCC(C(=O)N1CCN(c2ncnc3c2C(C)CC3O)CC1)c1ccc(Cl)cc1` (stereo unspecified) the value was “inactive”; for `C=C1[C@@H]2CC[C@@H]3[C@@](CCC4C(C(=O)O)(C(=O)O)C[C@@H](O[C@@H]5O[C@H](CO)[C@@H](O)[C@H](O)[C@H]5OC(=O)CC(C)C)C[C@]43C)(C2)[C@H]1O` (stereo partly specified), “inactive”; for `COc1cc(C(=O)NC2CCN(C)CC2)c(F)cc1Nc1ncc2c(n1)N(C1CCCC1)CC(F)(F)C(=O)N2C`, 0.0517 µM (active).
On the same count and under the same terms, for `CC1(C)C2CC=C(COC3OC(COC4OCC(O)(CO)C4O)C(O)C(O)C3O)C1C2` (stereo unspecified) the value was “inactive”.
`COc1cc(O)c2c(c1)C1=C[C@H](O)[C@@H](O)C[C@]1(C)OC2=O`: the Potency result is “inactive”.
Same read-out and setting: for `NC(=O)[C@H](O[C@@H]1O[C@H](CO)[C@@H](O)[C@H](O)[C@H]1O)c1ccccc1` the value was “inactive”; for `O=C(c1cn(Cc2cncn2Cc2ccc(Br)cc2)cc1-c1cccc2ccccc12)N1CCOCC1`, 4.11 µM (active).
The same measure, in the same setting: for `CC(=O)c1cc2c(cc1O)OC(C)(C)C=C2` the value was “inactive”.
For the compound `CC(=O)C1=C(C)N(c2cccc(C(F)(F)F)c2)C(=O)N[C@H]1c1ccc(C#N)nc1`, the activity change, negative = cytotoxicity is -2.98% [at 9.29 µM].
